Inconclusive results are not listed. The source made the active and inactive calls. Calls follow the shape of the dose curve; as a rule, active = well fitted curve in the direction sought with a large enough effect; inconclusive = small, poorly fitted or top-dose-only effect, or another doubt; inactive = no such curve, though single readings can be large; an effect the other way counts as inactive or inconclusive.

Experimental findings from PubChem BioAssay (NCATS) are described below.

Assay [1] is described as follows: S16 Schwann cell viability assay (CellTiter-Glo assay) (AID 624031).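 Also: native untransfected S16 rat Schwann cells; nearly all actives have a fitted effect of over 70% in size.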 The gist of the method:
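Parental S16 cells, 24 h compound, 37 °C. ATP-luminescence viability; DMSO = 0% activity, empty wells as reference; curves classified by fit quality and efficacy.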
Background: ATP-based viability assays read luminescence as a measure of living cells.

Assay [2] has as its system ATS189. Briefly: qHTS profiling for inhibitors of Plasmodium falciparum proliferation (AID 504749). Also: nearly all actives have a fitted effect of over 60% in size. Also: potency is read from the fitted curve at half-maximal effect. The conditions noted are these: P. falciparum in erythrocytes, SYBR Green DNA, 72 h; series mostly up to 12.8 µM. The procedure, abridged: (§1)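 Infected RBCs, 0.3% parasitemia/2.5% Hct final; cpd 72 h, 37 C, 5% CO2; lysis buffer with saponin/triton/SYBR Green I, o/n RT dark; FI 485/535; norm. to artemisinin (0.29 uM) and DMSO.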

For assay [3], the system named is CP185. The assay is described as above. The conditions noted are these: P. falciparum in erythrocytes, SYBR Green DNA, 72 h; series mostly up to 12.8 µM. The gist of the method:
as §1

Assay [4] relates to CP191. The assay is described as above. The note with it: P. falciparum in erythrocytes, SYBR Green DNA, 72 h; series mostly up to 12.8 µM. The gist of the method:
as §1

The subject of assay [5] is CP192. The assay is described as above. The note with it: P. falciparum in erythrocytes, SYBR Green DNA, 72 h; series mostly up to 28.7 µM. The gist of the method:
as §1

Assay [6] has as its system CP201. Described as above. The conditions noted are these: P. falciparum in erythrocytes, SYBR Green DNA, 72 h; series mostly up to 12.8 µM. The gist of the method: as §1
The test system of assay [7] is CP247. The assay is described as above. The conditions noted are these: P. falciparum in erythrocytes, SYBR Green DNA, 72 h; series mostly up to 12.8 µM. The procedure, abridged: as §1
Assay [8] concerns CP250. The assay is described as above. The note with it: P. falciparum in erythrocytes, SYBR Green DNA, 72 h; series mostly up to 12.8 µM. The gist of the method:
as §1

Assay [9] relates to CP256. The description is as above. The conditions noted are these: P. falciparum in erythrocytes, SYBR Green DNA, 72 h; series mostly up to 12.8 µM. The procedure, abridged: as §1
Assay [10] concerns CP262. The description is as above. The note with it: P. falciparum in erythrocytes, SYBR Green DNA, 72 h; series mostly up to 12.8 µM. The procedure, abridged: as §1
Assay [11] has as its system CP265. The assay is described as above. The conditions noted are these: P. falciparum in erythrocytes, SYBR Green DNA, 72 h; series mostly up to 12.8 µM. The gist of the method:
as §1

Assay [12] relates to CP325. The description is as above. The note with it: P. falciparum in erythrocytes, SYBR Green DNA, 72 h; series mostly up to 12.8 µM. The gist of the method: as §1
For assay [13], the system named is CP329. The description is as above. The conditions noted are these: P. falciparum in erythrocytes, SYBR Green DNA, 72 h; series mostly up to 12.8 µM. The gist of the method: as §1
For assay [14], the system named is Dd2. The description is as above. The conditions noted are these: P. falciparum in erythrocytes, SYBR Green DNA, 72 h; series mostly up to 12.8 µM. The procedure, abridged:
as §1

Assay [15] deals with JCK. The assay is described as above. The note with it: P. falciparum in erythrocytes, SYBR Green DNA, 72 h; series mostly up to 12.8 µM. The gist of the method:
as §1

The subject of assay [16] is N140. The description is as above. The note with it: P. falciparum in erythrocytes, SYBR Green DNA, 72 h; series mostly up to 12.8 µM. The procedure, abridged:
as §1

In assay [17] the test system is PC15. The description is as above. The conditions noted are these: P. falciparum in erythrocytes, SYBR Green DNA, 72 h; series mostly up to 12.8 µM. The gist of the method:
as §1

In assay [18] the test system is PC49. Described as above. The note with it: P. falciparum in erythrocytes, SYBR Green DNA, 72 h; series mostly up to 12.8 µM. The gist of the method: as §1
For assay [19], the system named is SC27B. Described as above. The note with it: P. falciparum in erythrocytes, SYBR Green DNA, 72 h; series mostly up to 12.8 µM. The gist of the method: as §1
The subject of assay [20] is TAB113. Described as above. The conditions noted are these: P. falciparum in erythrocytes, SYBR Green DNA, 72 h; series mostly up to 12.8 µM. The procedure, abridged:
as §1

For `CC(=O)OCC1=C(C(=O)O)N2C(=O)[C@@H](NC(=O)CSc3ccncc3)[C@@H]2SC1`, the Potency result in [1], in assay [2], in [3], in [4], in [5] and in assay [6] was “inactive” each time. Besides, the Potency result in assay [7], in [8], in assay [9], in assay [10], in [11] and in assay [12] was “inactive” in each case. Also, the Potency entry in [13], in [14], in assay [15], in assay [16], in assay [17] and in assay [18] was “inactive” throughout. Further, the Potency entry in assay [19] and in assay [20] was “inactive” in each case.

In the case of `O=C(C1CCCCC1)N1CC(=O)N2CCc3ccccc3[C@@H]2C1`, in assay [1], the Potency entry is “inactive”.

Take `CC(C)NC[C@H](O)c1cc(O)cc(O)c1`: the Potency entry in assay [1], in assay [2], in assay [3], in assay [4], in [5] and in [6] was “inactive” each time. Further, the Potency result in [7], in assay [8], in assay [9], in assay [10], in assay [11] and in [12] was “inactive” each time. The Potency result in [13], in assay [14], in [15], in assay [16], in [17] and in [18] was “inactive” in each case. In addition, the Potency result in assay [19] and in assay [20] was “inactive” in each case.

With `C[C@@H](CCc1ccccc1)NC[C@H](O)c1ccc(O)c(C(N)=O)c1`, the Potency result in assay [1], in [2], in assay [3], in [4], in [5] and in assay [6] was “inactive” throughout. The Potency entry in assay [7], in [8], in assay [9], in assay [10], in assay [11] and in [12] was “inactive” each time. Further, the Potency result in assay [13], in assay [14], in assay [15], in assay [16], in assay [17] and in assay [18] was “inactive” in each case. For the same compound, the Potency result in assay [19] and in assay [20] was “inactive” each time.

Consider `CN(C)[C@@H]1C(=O)C(C(N)=O)=C(O)[C@]2(O)C(=O)C3=C(O)c4c(O)ccc(Cl)c4[C@H](O)[C@H]3C[C@@H]12`, for which the Potency result in assay [1], in assay [2], in assay [3], in assay [4], in assay [5] and in assay [6] was “inactive” each time. Moreover, the Potency entry in [7], in [8], in [9], in assay [10], in assay [11] and in assay [12] was “inactive” each time. For the same compound, the Potency result in [13], in [15], in assay [16], in [17], in [18] and in assay [19] was “inactive” each time. The Potency result in assay [20] is “inactive”. Besides, in assay [14], the Potency is 3.16 µM (active).

Regarding `CCCN[C@@H](C)C(=O)Nc1ccccc1C`, the Potency result in assay [1], in assay [2], in assay [3], in assay [4], in [5] and in [6] was “inactive” each time. In addition, the Potency result in assay [7], in [8], in assay [9], in assay [10], in [11] and in assay [12] was “inactive” throughout. Besides, the Potency entry in [13], in assay [14], in assay [15], in assay [16], in assay [17] and in assay [18] was “inactive” throughout. The Potency result in [19] and in assay [20] was “inactive” each time.

As to `O=C(c1ccccc1)c1ccc2n1CC[C@H]2C(=O)O`, the Potency result in assay [1], in assay [2], in assay [3], in assay [4], in assay [5] and in assay [6] was “inactive” in each case. For the same compound, the Potency result in [7], in assay [8], in [9], in assay [10], in assay [11] and in assay [12] was “inactive” each time. For the same compound, the Potency result in [13], in assay [14], in assay [15], in assay [16], in assay [17] and in [18] was “inactive” in each case. Also, the Potency result in [19] and in assay [20] was “inactive” in each case.

On to `CC[C@]1(C)CC(=O)NC1=O`, for which the Potency entry in assay [1], in assay [2], in assay [3], in [4], in assay [5] and in [6] was “inactive” each time. In addition, the Potency result in [7], in [8], in [9], in [10], in [11] and in assay [12] was “inactive” throughout. For the same compound, the Potency entry in assay [13], in assay [14], in [15], in assay [16], in assay [17] and in assay [18] was “inactive” in each case. The Potency entry in assay [19] and in [20] was “inactive” throughout.

As for `N[C@@H](CO)C(=O)NNCc1ccc(O)c(O)c1O`, the Potency entry in [2], in assay [3], in assay [4], in [5], in assay [6] and in assay [7] was “inactive” in each case. For the same compound, the Potency result in assay [8], in assay [9], in [10], in [11], in assay [12] and in assay [13] was “inactive” throughout. Further, the Potency entry in assay [14], in [15], in assay [16], in [17], in assay [18] and in [19] was “inactive” in each case. In addition, the Potency entry in [20] was “inactive”.

Turning to `CO[C@]1(NC(=O)CSCC#N)C(=O)N2C(C(=O)O)=C(CSc3nnnn3C)CS[C@H]21`, the Potency result in [1], in [2], in assay [3], in assay [4], in assay [5] and in [6] was “inactive” each time. The Potency entry in [7], in [8], in [9], in [10], in assay [11] and in assay [12] was “inactive” each time. The Potency entry in assay [13], in [14], in assay [15], in assay [16], in assay [17] and in [18] was “inactive” in each case. In addition, the Potency entry in [19] and in assay [20] was “inactive” each time.

Regarding `C[C@@H]1c2cccc(O)c2C(O)=C2C(=O)[C@@]3(O)C(O)=C(C(N)=O)C(=O)[C@@H](N(C)C)[C@@H]3[C@@H](O)[C@@H]21`, the Potency result in assay [1], in assay [4], in assay [5], in [6], in [7] and in assay [8] was “inactive” each time. Also, the Potency result in assay [10], in assay [11], in assay [13], in assay [15], in [16] and in assay [17] was “inactive” throughout. For the same compound, the Potency result in [18] is “inactive”. The Potency in [14] is 3.98 µM (active).

With `CC(C)(C)NC[C@H](O)c1cc(O)cc(O)c1`, the Potency result in assay [1], in assay [2], in [3], in assay [4], in [5] and in [6] was “inactive” throughout. In addition, the Potency result in assay [7], in [8], in assay [9], in [11], in assay [12] and in assay [13] was “inactive” in each case. Further, the Potency result in assay [14], in assay [15], in [16], in [17], in [18] and in assay [19] was “inactive” in each case. In assay [20], the Potency entry was “inactive”.

Consider `CCCN(CCC)C(=O)[C@@H](CCC(=O)O)NC(=O)c1ccccc1`, for which the Potency result in assay [1], in assay [2], in [3], in [4], in assay [5] and in assay [6] was “inactive” throughout. The Potency entry in assay [7], in assay [8], in assay [9], in assay [10], in assay [11] and in [12] was “inactive” each time. Further, the Potency result in assay [13], in assay [14], in assay [15], in assay [16], in assay [17] and in [18] was “inactive” each time. Further, the Potency entry in assay [19] and in assay [20] was “inactive” throughout.
